PubChem BioAssay (Tox21)
Inconclusive results are not listed. The source made the active and inactive calls. Unless noted, calls follow the shape of the dose curve; as a rule, active = well fitted curve in the direction sought with a large enough effect in the repeat runs; inconclusive = weak or mixed curves; inactive = no such curve, though single readings can be large; an effect the other way counts as inactive or inconclusive.

Assays:
[1] = A CellTox Green Cytotoxicity Assay to monitor cytotoxicity in HepG2 cells - 8 hour (AID 1224890); also: nearly all actives have a fitted effect of over 45% in size
In short: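 First, HepG2 cells (600/well) mixed with reagent were plated; second, after 5 h at 37 C they received compounds via pintool; third, fluorescence was measured at 0 h through 40 h at 8 h intervals.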

[2] = qHTS assay to identify small molecule antagonists of the estrogen receptor alpha (ER-alpha) signaling pathway using the BG1 cell line in the presence of 0.1 nM 17-beta-estradiol - cell viability counter screen (AID 1259241); also: nearly all actives have a fitted effect of over 40% in size
In short: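 CellTiter-Fluor read (30 min, 37C) on ER-alpha/ERE-luc VM7Luc4E2 cells; 22 hr compound treatment; agonist 0.1 nM E2 final; same-well multiplex.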

[3] = qHTS assay to identify small molecule antagonists of the androgen receptor (AR) signaling pathway using the MDA cell line in the presence of 0.5 nM R1881 - cell viability counter screen (AID 1259242); also: nearly all actives have a fitted effect of over 45% in size
In short: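 qHTS format. MDA-kb2 (MMTV-luc, AR/GR responsive) + cpd + 0.5 nM R1881 final, 16 hr 37C/0% CO2 → CellTiter-Fluor 30 min → fluorescence intensity.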

[4] = qHTS assay to identify small molecule phospholipidosis (PLD) inducers (AID 1259344; active = well fitted curve in the direction sought with a large enough effect; an effect the other way counts as inactive or inconclusive)
In short: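 After 4 h attachment on collagen I, HepG2 cells were dosed with compound alongside LipidTOX Red, kept 24 h at 37 C, fixed, and imaged for lamellar phospholipid pits.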

[5] = qHTS assay to identify small molecule HDAC inhibitors (AID 1259364);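 also: wild-type HCT-116 cells with endogenous class I/II HDAC activity; top concentration of the series differs between compounds; nearly all actives have a fitted effect of over 45% in size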
In short: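 Quantitative high-throughput format: overnight-seeded HCT-116 cells got compounds for 2 hr at 37C; HDAC-Glo I/II reagent added, 30 min RT, luminescence measured.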

[6] = qHTS assay to identify small molecule HDAC inhibitors - cell viability counter screen (AID 1259365); also: series mostly up to about 92 µM; nearly all actives have a fitted effect of over 50% in size
In short: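 To flag cytotoxic hits, 1,500 wild-type HCT-116 cells per well, plated the day before, receive test compounds for 2hr at 37 C before CellTiter-Glo reagent and a luminescence read.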

[7] = qHTS assay to identify small molecule agonists of the sonic hedgehog signaling (Shh) pathway - cell viability counter screen (AID 1259366); also: nearly all actives have a fitted effect of over 50% in size
In short: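 Fluorescence from CellTiter-Fluor reports live cells in this counter screen. NIH/3T3-derived Gli1-Luc reporter cells receive test compounds for 24hr at 37C; reagent goes in at 23hr.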

[8] = qHTS assay to identify small molecule antagonists of the sonic hedgehog signaling (Shh) pathway - cell viability counter screen (AID 1259367); also: nearly all actives have a fitted effect of over 55% in size
In short: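 Conditioned medium drove Shh signaling in 3T3 Gli1-Luc cells exposed to compounds at 37C and 5% CO2. Viability was determined from CellTiter-Fluor fluorescence, with reagent incubated 1 hr after 23 hr of treatment.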

[9] = qHTS assay to identify small molecule agonists of the sonic hedgehog signaling (Shh) pathway (AID 1259368; calls by dose curve;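 also: NIH/3T3-derived 3T3Gli1-Luc cells carrying a stable Gli1-driven firefly luciferase reporter; series mostly up to about 92 µM; nearly all actives have a fitted effect of over 15% in size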)
In short: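 Quantitative high-throughput format using a Gli1-driven firefly luciferase reporter line derived from NIH/3T3 cells. After a 24 hr compound treatment at 37 C and 5% CO2, luminescence reported Gli1 response element activity.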

[10] = qHTS assay to identify small molecule antagonists of the sonic hedgehog signaling (Shh) pathway (AID 1259369; calls by dose curve; also: nearly all actives have a fitted effect of over 45% in size; also: potency is read from the fitted curve at half-maximal effect)
In short: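 Stable Gli1-Luc reporter NIH/3T3 clone; quantitative HTS in stimulated mode with conditioned medium. Luminescence measured after 24hr compound treatment at 37 C.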

[11] = biological target: Estrogen receptor beta (Homo sapiens) (UniProt Q92731); assay: qHTS assay to identify small molecule agonists of the estrogen receptor beta (ER-beta) signaling pathway (AID 1259377; active = well fitted activation curve with a large enough effect in the signal ratio in the repeat runs, not every such curve was filed as active; the % refers to the signal ratio)
Chain of Estrogen receptor beta (Homo sapiens) (Q92731 whole entry, looked up): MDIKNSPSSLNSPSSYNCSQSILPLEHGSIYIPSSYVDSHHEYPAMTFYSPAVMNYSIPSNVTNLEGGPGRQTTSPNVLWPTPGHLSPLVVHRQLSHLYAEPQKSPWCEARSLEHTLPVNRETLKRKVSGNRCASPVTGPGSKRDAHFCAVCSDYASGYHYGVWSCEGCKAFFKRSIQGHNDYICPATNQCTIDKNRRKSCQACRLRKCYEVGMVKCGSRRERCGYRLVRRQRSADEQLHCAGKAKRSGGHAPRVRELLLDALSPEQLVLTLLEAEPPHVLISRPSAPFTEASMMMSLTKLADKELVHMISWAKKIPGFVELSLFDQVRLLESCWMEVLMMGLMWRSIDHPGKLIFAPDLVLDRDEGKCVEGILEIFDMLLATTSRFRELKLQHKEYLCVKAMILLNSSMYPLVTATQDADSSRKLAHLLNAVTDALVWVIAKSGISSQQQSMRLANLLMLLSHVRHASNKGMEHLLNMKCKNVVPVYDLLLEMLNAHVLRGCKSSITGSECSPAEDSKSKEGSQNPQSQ
In short: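 Screening used GripTite ER-beta-UAS-bla cells held in 2% charcoal-stripped FBS medium. After overnight (16 hr) compound incubation at 37C, beta-lactamase activity was detected with a FRET substrate by fluorescence.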

[12] = biological target: Estrogen receptor beta (Homo sapiens) (UniProt Q92731); assay: qHTS assay to identify small molecule antagonists of the estrogen receptor beta (ER-beta) signaling pathway (AID 1259378; active = well fitted inhibition curve with a large enough effect in the signal ratio in the repeat runs, not every such curve was filed as active; the % refers to the signal ratio)
In short: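 ER-beta-UAS-bla HEK293T (GripTite) cells in 2% charcoal-stripped FBS medium were preincubated 6 hr at 37C, dosed with compound, then stimulated with 1 nM E2 (final) for 16 hr; beta-lactamase reporter read by B/G FRET fluorescence after 2 hr substrate loading.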

[13] = qHTS assay to identify small molecule agonists of the androgen receptor (AR) signaling pathway in the presence of an antagonist - cell viability counter screen (AID 1259379);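 also: MDA-kb2 human breast cancer cells carrying an MMTV luciferase reporter; series mostly up to about 92 µM; nearly all actives have a fitted effect of over 25% in size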
In short: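 Nilutamide-containing (3.0uM final) MDA-kb2 cultures, 3,000 cells/well, were treated with compounds across 15 concentrations. After 16 hr at 37C with no CO2, cell viability was determined by CellTiter-Fluor fluorescence in the luciferase assay wells.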

[14] = qHTS assay to identify small molecule agonists of the estrogen receptor beta (ER-beta) signaling pathway - cell viability counter screen (AID 1259380); also: nearly all actives have a fitted effect of over 30% in size
In short: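 Steps: plate ER-beta-UAS-bla HEK293T cells, rest 6 hr; add compounds in DMSO; incubate 16 hr at 37C, 5% CO2; add FRET substrate 2 hr; add CellTiter-Glo, wait 30 min at room temperature; read luminescence.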

[15] = qHTS assay to identify small molecule antagonists of the estrogen receptor beta (ER-beta) signaling pathway - cell viability counter screen (AID 1259382); also: series mostly up to about 92 µM; nearly all actives have a fitted effect of over 55% in size
In short: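 Viability is scored by CellTiter-Glo luminescence (30 min, room temperature) in ER-beta-UAS-bla HEK293T wells already read for reporter fluorescence. Compound exposure lasts 16 hr at 37C alongside 1nM 17-beta-estradiol in charcoal-stripped serum medium.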

[16] = biological target: Estrogen receptor (Homo sapiens) (UniProt P03372); assay: qHTS assay to identify small molecule antagonists of the estrogen receptor alpha (ER-alpha) signaling pathway using the BG1 cell line in the presence of 0.1 nM 17-beta-estradiol (AID 1259244); also: nearly all actives have a fitted effect of over 50% in size
Chain of Estrogen receptor (Homo sapiens) (P03372 whole entry, looked up): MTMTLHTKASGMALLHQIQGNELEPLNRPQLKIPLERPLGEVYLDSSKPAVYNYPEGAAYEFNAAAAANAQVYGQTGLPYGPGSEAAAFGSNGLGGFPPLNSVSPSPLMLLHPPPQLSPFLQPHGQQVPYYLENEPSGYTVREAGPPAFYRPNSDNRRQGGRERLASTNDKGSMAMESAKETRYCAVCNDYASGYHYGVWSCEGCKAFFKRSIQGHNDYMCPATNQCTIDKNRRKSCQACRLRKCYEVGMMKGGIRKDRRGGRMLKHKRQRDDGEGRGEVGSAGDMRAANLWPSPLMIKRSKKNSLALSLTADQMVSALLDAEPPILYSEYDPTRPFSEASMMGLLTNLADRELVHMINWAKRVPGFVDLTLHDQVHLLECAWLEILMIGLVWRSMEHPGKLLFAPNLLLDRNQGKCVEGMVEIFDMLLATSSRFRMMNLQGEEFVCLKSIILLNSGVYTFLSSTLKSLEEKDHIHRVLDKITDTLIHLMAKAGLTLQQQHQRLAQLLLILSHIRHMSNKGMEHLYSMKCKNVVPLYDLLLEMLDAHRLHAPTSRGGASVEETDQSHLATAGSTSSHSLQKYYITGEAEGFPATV
In short: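 Reporter is a stably transfected luciferase under four estrogen responsive elements in VM7Luc4E2 cells expressing native full-length ER-alpha; inhibition of 0.1 nM (final) 17beta-estradiol-driven signal over 22 h is read by luminescence.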

[17] = biological target: Estrogen receptor (Homo sapiens) (UniProt P03372); assay: qHTS assay to identify small molecule agonists of the estrogen receptor alpha (ER-alpha) signaling pathway in the presence of an antagonist (AID 1259383; calls by dose curve; also: top concentration of the series differs between compounds; nearly all actives have a fitted effect of over 15% in size)
In short: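 Readout was ERE-driven luciferase luminescence in VM7Luc4E2 cells, which express full-length ER-alpha endogenously. Compounds were tested at 15 concentrations for 22hr alongside 10.0nM ICI-182,780 (final concentration).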

[18] = qHTS assay to identify small molecule agonists or antagonists of the thyroid stimulating hormone receptor (TSHR) signaling pathway - wild type cell line counter screen (AID 1259384; calls by dose curve)
In short: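 Wild-type HEK293 cells were plated 18 h at 37 C/5% CO2, pin-dosed with compound plus Ro20-1724 medium, held 30 min at room temperature, then given cAMP-d2 and anti-cAMP-cryptate; fluorescence was read after 1 h. Fifteen concentrations, triplicate.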

Measured: Potency

CC(C)NCC(O)c1ccc(NS(C)(=O)=O)cc1 (stereo unspecified)
not listed: [16] | [17] | [18]
inactive: all other assays above

O=C1CCCCCCCCCCCN1
not listed: [4] | [5] | [9]
inactive: all other assays above

CC/C=C\CC/C=C/C(OCC)OCC
active: [10] 27.3 µM
not listed: [4] | [16] | [17] | [18]
inactive: all other assays above

CC[N+](C)(C)c1cccc(O)c1
not listed: [5] | [14] | [16] | [17]
inactive: all other assays above

C=COCC1CCC(CO)CC1 (stereo unspecified)
not listed: [4] | [5] | [11] | [12]
inactive: all other assays above

CCCC(=O)O[C@]1(C(=O)CO)CC[C@H]2[C@@H]3CCC4=CC(=O)CC[C@]4(C)[C@H]3[C@@H](O)C[C@@]21C
not listed: [7] | [9] | [11] | [12] | [16] | [17]
inactive: all other assays above

OCCCC1CCCCC1
not listed: [4] | [5] | [9] | [12]
inactive: all other assays above

FC(F)OC(Cl)C(F)(F)F (stereo unspecified)
not listed: [5] | [7] | [16] | [17] | [18]
inactive: all other assays above

CC(C)=CCCC(C)CC(=O)O (stereo unspecified)
not listed: [4] | [16] | [17]
inactive: all other assays above
